# Measurements from PubChem BioAssay AID504850 (National Center for Advancing Translational Sciences (NCATS), 2011).
# Screen size: about 2,300 compounds; about 1,200 (52%) were called active. Not shown: some 34% with an inconclusive outcome. The call rests on the fitted dose curve; in most records, active means well fitted inhibition curve with a large enough effect; inconclusive means small, poorly fitted or top-dose-only effect, or effect the other way; inactive means no such curve, though single readings can be large or run the other way. So high a share suggests a set chosen from earlier hits. This is one part of the list. Square brackets hold non-standard residues; d marks the D form. Peptide text beside a SMILES is read from it. * marks the point of attachment. ξ: configuration not given here. ξF = NC(Cc1ccccc1)C(=O)O; Cbz = O=C(OCc1ccccc1)*
# Assay: Confirmation screen for delayed death inhibitors of the malarial parasite plastid, 48 hour incubation; further: nearly all actives have a fitted effect of over 65% in size
# Settings: P. falciparum-infected erythrocytes, luciferase growth; series mostly up to 28.7 µM; activity change, negative = inhibition: at the top concentration
# Procedure, shortened: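 Erythrocytes infected with luciferase-expressing P. falciparum (2% hematocrit, 0.1% parasitemia) incubated with compounds 48 hours at 37 C, 5% CO2, in RPMI/Albumax. Growth inhibition scored as reduced luminescence after detection reagent.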
# On the % scale 0 is the no-effect control and ±100 the full control effect; potency means the concentration at half of the fitted maximal effect.
SMILES,Potency,"activity change, negative = inhibition"
Cc1cccc(NC(=O)Cc2coc3ccc4ccccc4c23)n1,12.6 µM (active),–
COc1ccc(NC(=O)N2CCCc3cc(C)ccc32)c(OC)c1,14.1 µM (active),–
O=C(Nc1ccc(Cl)cc1)c1ccc(CN2CCc3ccccc3C2)cc1,14.1 µM (active),–
CC(C)C[C@H](NC(=O)c1[nH]cnc1C(=O)Nc1ccc(CNC(=O)OC(C)(C)C)cc1)C(=O)OC(C)(C)C,6.31 µM (active),–
COc1ccc(C(=O)/C(=C\c2ccco2)N2C=CC=CC2=C(C#N)C#N)cc1,15.8 µM (active),–
Cn1c(=O)oc2cc(S(=O)(=O)NCCC(=O)NCc3ccc(F)cc3)ccc21,15.8 µM (active),–
CCc1nn2c(=O)cc(COc3ccc(NC(=O)c4ccco4)cc3)nc2s1,–,-43.4% (inactive)
O=C(O)c1ccccc1NS(=O)(=O)c1cccc(-n2sc3ccccc3c2=O)c1,15.8 µM (active),–
COc1ccc(Cn2c(-c3ccc(Br)cc3)c[n+]3ccccc23)cc1,1.26 µM (active),–
COC(=O)[C@@H]1C[C@]2(OC(=O)c3ccccc3)C=CC(=O)C[C@@H]2N1C(=O)OCc1ccccc1,14.1 µM (active),–
Fc1ccc(C2CC(c3ccco3)=NN2c2ccccc2)cc1 (configuration not stated),–,-23.2% (inactive)
C=CCNC(=O)c1onc(CSc2cccc3ccccc23)c1C(=O)O,–,13.7% (inactive)
CSC1=NC(C)(C)C=C(/C=C/c2ccc(Cl)cc2Cl)N1,1.78 µM (active),–
CCOc1ccccc1NC(=O)c1cc(S(=O)(=O)NCc2ccco2)ccc1F,12.6 µM (active),–
Cc1cc(NC(=O)CN2C(=O)NC(c3ccccc3)(c3ccc(C)c(C)c3)C2=O)no1 (configuration not stated),14.1 µM (active),–
Cc1ccc(C(=O)NC2CCCCC2)cc1S(=O)(=O)N1CCCC1,11.2 µM (active),–
Cc1cc(=O)oc2c3c(cc(OCC(=O)Nc4cccnc4)c12)OC(C)(C)CC3,3.98 µM (active),–
Cc1ccc(NC(=O)c2ccc3c(SCC(=O)O)c4c(nc3c2)CCCC4)c(Br)c1,11.2 µM (active),–
O=C(NC1CCCC1)C(c1ccncc1)N(Cc1ccco1)C(=O)c1ccc(-c2ccccc2)[nH]1 (configuration not stated),11.2 µM (active),–
CCc1ccc(/C=N/n2c(C)cc(C)c(C#N)c2=O)cc1,6.31 µM (active),–
COc1ccc(C)c2sc(NC(=O)CCS(=O)(=O)c3ccccc3)nc12,–,-24.2% (inactive)
CCOC(=O)C1CCN(c2c(NCc3ccc(C(=O)NCCC(C)C)cc3)c(=O)c2=O)CC1,2.24 µM (active),–
O=C(CC(SCCO)c1ccc(F)cc1)c1ccco1 (configuration not stated),–,-19.4% (inactive)

SMILES,Potency,"activity change, negative = inhibition"
Cc1ncc(CO)c(/C=N/NC(=S)Nc2ccc(F)cc2)c1O,12.6 µM (active),–
COc1ccc(C2CC(c3cccs3)=NN2C(=O)CSc2nnc(N)s2)cc1OC (configuration not stated),14.1 µM (active),–
Cc1cccc(Cn2nc(C(C)(C)C)cc2C(=O)Nc2ccc(F)cc2)c1,4.47 µM (active),–
Cc1c(NC(=O)C(C)Sc2nccn2C)c(=O)n(-c2ccccc2)n1C (configuration not stated),–,-5.16% (inactive)
CCOC(=O)C1CCN(C(=O)CCc2nnc3ccc(NCc4ccco4)nn23)CC1,10 µM (active),–
O=C(/C=C/c1cccs1)Nc1sc2c(c1C(=O)O)CCCC2,–,-4.46% (inactive)
Cc1ccc(C(=O)OCc2nnc(-c3ccc(Br)cc3)o2)cc1,–,-7.51% (inactive)
COc1ccccc1-c1cc(C(=O)N/N=C/c2ccc(C)o2)c2ccccc2n1,–,-25.3% (inactive)
Cc1ccc(-c2cc(=O)c3ccc(F)cc3[nH]2)cc1,5.01 µM (active),–
COc1ccc(Cl)cc1NC(=O)C(=O)NCc1ccncc1,–,-9.93% (inactive)
COc1ccc(/C=C/C(=O)c2ccc([N+](=O)[O-])o2)cc1OC,11.2 µM (active),–
CN(C)c1ccc2nc3ccc(=[N+](C)C)cc-3sc2c1,0.0794 µM (active),–
OC(c1cc(C(F)(F)F)nc2c(C(F)(F)F)cccc12)C1CCCCN1 (configuration not stated),0.0447 µM (active),–
C=CCSC(=C(C#N)C#N)c1cc2c([nH]1)CCCC2,7.08 µM (active),–
CCC1CCCCN1CCCNC(=O)CNC(=O)c1nn(-c2ccc(OC)c(Cl)c2)c(=O)c2ccccc12 (configuration not stated),11.2 µM (active),–
COc1ccc(-c2cc(C(=O)N/N=C/c3ccc4c(c3)OCO4)c3ccccc3n2)c(OC)c1,7.94 µM (active),–
O=S(=O)(c1ccc(OCC(O)CN2CCN(c3ccc(F)cc3)CC2)cc1)N1CCOCC1 (configuration not stated),11.2 µM (active),–
CC(C)C(=O)NCCSc1c[nH]c2ccccc12,–,-11.4% (inactive)
CSc1c(CC(=O)Nc2ccccc2)n(C)c2ccccc12,8.91 µM (active),–
COc1ccc(-n2nc(C#N)c(Cl)cc2=O)cc1,–,-9.59% (inactive)
COc1ccc2[nH]cc(C(=O)CCl)c2c1,12.6 µM (active),–
CC(=O)c1ccc(NC(=S)Nc2ccc3cn[nH]c3c2)cc1,–,5.49% (inactive)
CCn1c2ccccc2c2cc(/C=N/n3cn[nH]c3=S)ccc21,12.6 µM (active),–

SMILES,Potency,"activity change, negative = inhibition"
O=Cc1s/c(=N\S(=O)(=O)c2ccccc2)n(CCCCl)c1Cl,–,-12.4% (inactive)
O=C(CCCN1C(=O)/C(=C\c2cccs2)SC1=S)Nc1ccc(O)cc1,11.2 µM (active),–
COc1ccccc1-n1nnnc1S(=O)(=O)Cc1ccc(Cl)cc1,12.6 µM (active),–
Cc1sc2nc(C3CC3)nc(SCC(=O)N3c4ccccc4CC3C)c2c1C (configuration not stated),14.1 µM (active),–
Cc1ccc(C)c(-c2nnc(OCC(=O)Nc3cc(C)on3)c3ccccc23)c1,14.1 µM (active),–
CCOc1ccccc1N(CC(=O)Nc1ccc(S(=O)(=O)N2CCCC2)cc1)S(C)(=O)=O,12.6 µM (active),–
CCN(CC)CCn1c2c(c(SCC(=O)Nc3nc4ccccc4s3)nc1=O)CCCC2,7.08 µM (active),–
Cc1c(O)ccc(C(=O)CN2CCN(Cc3ccc4c(c3)OCO4)CC2)c1O,14.1 µM (active),–
O=C(CSc1c2c(nc3ccccc13)CCCC2)NCc1ccco1,–,-14.6% (inactive)
COc1cc(OC)c2c(-c3cccc(-c4cccc(N)c4)c3)cc(=O)oc2c1,10 µM (active),–
Cc1ccsc1/C=N/NC(=O)c1nnn(-c2nonc2N)c1-c1ccc2c(c1)OCO2,1.26 µM (active),–
O=C(c1cccc(S(=O)(=O)N2CCc3ccccc32)c1)N1CCN(c2ccccc2)CC1,14.1 µM (active),–
CCOc1ccccc1CNC(=O)CN1C(=O)CSc2ccc(S(=O)(=O)N3CCOCC3)cc21,10 µM (active),–
O=C(Nc1ccccc1SCC1CSc2nc3ccccc3c(=O)n21)c1ccccc1Cl (configuration not stated),11.2 µM (active),–
O=C(C[n+]1cccc(CNC(=O)c2ccc(OC(F)F)cc2)c1)Nc1ccc(SC(F)F)cc1,5.62 µM (active),–
O=C(NC1CCCC1)c1ccc([N+](=O)[O-])s1,14.1 µM (active),–
N#C/C(=C\c1ccccn1)c1ccccn1,11.2 µM (active),–
Cc1cccc(N(Cc2ccccc2)C(=O)CSC(C)C(=O)Nc2cc(C)on2)c1 (configuration not stated),11.2 µM (active),–
COc1ccc(-c2c(C(C)=O)c(C)n(C)c2C)cc1,12.6 µM (active),–
Cc1cc(C)n2nc(SCC(=O)N3CCN(c4ccc(F)cc4)CC3)nc2n1,12.6 µM (active),–
CCOC(=O)CNC(=O)C(Cc1ccccc1)NC(=O)OCc1ccccc1 (configuration not stated) (Cbz-[ξF]-Gly-OEt),–,-0.99% (inactive)
O=C(O)c1nn(CCOc2ccc(Cl)cc2Cl)c(=O)c2ccccc12,–,-10% (inactive)
Cc1ccc(Cl)cc1Nc1nc(-c2sc(NC(=O)C(C)(C)C)nc2C)cs1,5.01 µM (active),–

SMILES,Potency,"activity change, negative = inhibition"
COc1ccc(/C=C/C(=O)NC(=S)NN2CCCCC2c2cccnc2)cc1 (configuration not stated),12.6 µM (active),–
COc1ccc(Nc2cc(Cl)ccc2C(=O)O)cn1,–,-43.1% (inactive)
Cc1nc2scc(C)n2c(=O)c1S(=O)(=O)NCc1ccccc1Cl,–,-15.8% (inactive)
CC(C)C[C@H](NC(=O)c1nc[nH]c1C(=O)N1CCN(C(=O)OC(C)(C)C)CC1)C(=O)OC(C)(C)C,11.2 µM (active),–
CSc1ccc(C2c3[nH]c4ccccc4c3CCN2C(=O)c2ccnn2C)cc1 (configuration not stated),7.08 µM (active),–
O=C(Nc1ccccc1O)c1ccc([N+](=O)[O-])cc1,15.8 µM (active),–
COc1ccccc1N(Cc1ccccc1)S(=O)(=O)c1cccc(C(=O)Nc2cc(C)ccn2)c1,11.2 µM (active),–
CCCn1c(CN2CCN(C(=O)OCC)CC2)nc2cc(NC(=O)C(C)C)ccc21,11.2 µM (active),–
CCOCCCNC(=S)N1CCN(c2nc(-c3ccccc3)cs2)CC1,11.2 µM (active),–
CCOC(=O)C(C(=O)OCC)C(Nc1cccc(Br)c1)c1ccccc1 (configuration not stated),14.1 µM (active),–
OCC1(CCOc2ccccc2)CCN(Cc2nc3ccc(F)cc3[nH]2)CC1,12.6 µM (active),–
CC(=O)c1c(C)cc(C)c(CSc2nc(C)cc(=O)[nH]2)c1C,–,-19.7% (inactive)
COc1cccc(NC(=O)[C@H](Cc2c[nH]c3ccccc23)NC(=O)[C@@H]2Cc3ccccc3CN2)c1,14.1 µM (active),–
CC[C@@H](C)C(NC(=O)OC(C)(C)C)c1cn([C@@H](CCCCNC(=O)OC(C)(C)C)C(=O)N2CCN(C(=O)OC(C)(C)C)CC2)nn1 (some centres not stated),2 µM (active),–
O=C(c1ccc(Cl)cc1)C(Cn1cncn1)C(Sc1ccccc1)c1ccccc1 (configuration not stated),14.1 µM (active),–
COc1ccccc1-c1cc(C(=O)N/N=C/c2sccc2C)c2ccccc2n1,3.98 µM (active),–
Cc1ccc(C)c(-c2cc(C(=O)Nc3nccs3)c3ccccc3n2)c1,4.47 µM (active),–
CCc1c(C(=O)NC2CCCc3ccccc32)[nH]c(C)c1C(C)=O (configuration not stated),–,-5.63% (inactive)
O=C(CC(c1ccccc1)c1cc(Br)ccc1O)NCCN1CCOCC1 (configuration not stated),12.6 µM (active),–
CC(C)Cc1ccc(C(=O)Nc2ccc(Cc3ccncc3)cc2)o1,12.6 µM (active),–
Cc1ccc(CS(=O)(=O)Cc2ccc(C(=O)NC3CCCC3)o2)cc1,11.2 µM (active),–
CCOc1ccc(CNC(=O)c2cc3oc4ccccc4c3n2C)cc1,–,1.62% (inactive)
Cn1c(=O)c([N+](=O)[O-])c(-n2ccnc2)c2ccccc21,12.6 µM (active),–
